Compound activity (PubChem)
ROCK2 blocker = inhibitors of human Rho kinase 2 | O75116 | hit rate 0.35% among 60,000 | AID 604 | purified ROCK2, Kinase-Glo ATP depletion luminescence | inhibition, % at 6 µM;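 active = inhibition above the screen-wide mean inhibition plus 3 SD, cut at about 18% in these data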
Target sequence (O75116 whole entry, looked up): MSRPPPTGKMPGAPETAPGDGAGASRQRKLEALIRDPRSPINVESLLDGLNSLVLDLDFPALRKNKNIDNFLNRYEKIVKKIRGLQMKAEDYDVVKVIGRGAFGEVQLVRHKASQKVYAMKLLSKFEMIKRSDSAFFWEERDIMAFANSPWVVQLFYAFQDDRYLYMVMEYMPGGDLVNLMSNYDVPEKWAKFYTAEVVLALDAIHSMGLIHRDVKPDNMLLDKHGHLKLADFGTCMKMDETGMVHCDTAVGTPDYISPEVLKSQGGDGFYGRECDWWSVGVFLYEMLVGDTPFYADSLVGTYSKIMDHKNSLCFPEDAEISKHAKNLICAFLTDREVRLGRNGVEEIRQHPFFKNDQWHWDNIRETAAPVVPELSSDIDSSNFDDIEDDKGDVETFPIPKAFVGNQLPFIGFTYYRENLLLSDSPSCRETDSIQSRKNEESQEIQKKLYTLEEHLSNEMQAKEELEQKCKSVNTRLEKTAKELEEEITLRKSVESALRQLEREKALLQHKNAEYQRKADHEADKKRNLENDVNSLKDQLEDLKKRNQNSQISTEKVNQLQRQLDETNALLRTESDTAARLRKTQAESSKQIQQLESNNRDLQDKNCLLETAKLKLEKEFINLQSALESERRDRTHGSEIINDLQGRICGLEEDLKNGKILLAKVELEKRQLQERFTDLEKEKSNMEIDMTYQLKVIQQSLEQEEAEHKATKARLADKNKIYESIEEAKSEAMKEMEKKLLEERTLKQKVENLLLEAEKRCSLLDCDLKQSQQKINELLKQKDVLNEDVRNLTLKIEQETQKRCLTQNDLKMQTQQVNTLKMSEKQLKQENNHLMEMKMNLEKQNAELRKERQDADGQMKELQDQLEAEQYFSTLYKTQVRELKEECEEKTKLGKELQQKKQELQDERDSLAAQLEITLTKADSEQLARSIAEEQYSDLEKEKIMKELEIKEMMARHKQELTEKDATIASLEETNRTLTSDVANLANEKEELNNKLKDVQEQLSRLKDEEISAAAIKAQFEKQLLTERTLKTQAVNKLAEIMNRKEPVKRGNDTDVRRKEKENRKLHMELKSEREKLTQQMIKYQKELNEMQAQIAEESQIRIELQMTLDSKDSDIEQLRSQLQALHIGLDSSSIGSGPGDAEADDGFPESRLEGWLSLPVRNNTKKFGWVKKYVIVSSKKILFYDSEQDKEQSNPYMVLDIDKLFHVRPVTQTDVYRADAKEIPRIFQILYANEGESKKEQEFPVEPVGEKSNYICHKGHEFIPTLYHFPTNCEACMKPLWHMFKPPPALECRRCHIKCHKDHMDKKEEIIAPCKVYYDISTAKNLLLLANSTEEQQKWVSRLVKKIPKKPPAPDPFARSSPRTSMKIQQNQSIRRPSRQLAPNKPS
Hsp90 block = displaces geldanamycin probe from tumor Hsp90. inhibition, % at 30 µM. hit rate 0.35% among 64,000. P07900. NCI-N417 lysate Hsp90, Cy3B-geldanamycin FP displacement. AID 429;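 active = inhibition above 50%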
JNK3 blocker = JNK3 (human) kinase inhibition; hit rate 0.61% among 60,000; purified JNK3 kinase activity, HTS; AID 746; inhibition, % at 8 µM; P53779; in the data active = inhibition above about 17%
Jurkat tox 60K = cytotoxicity toward Jurkat cells; Jurkat E6.1 viability, ATP luminescence, 48 h; inhibition, % at 4 µM; hit rate 1.2% among 56,000;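 active = inhibition above the mean inhibition of all tested compounds plus 3 SD, cut at about 28% in these data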
PKA kinase inh = PKA (human) kinase inhibition; inhibition, % at 6 µM; AID 524; hit rate 0.1% among 65,000; P17612; PKA Kemptide phosphorylation, Kinase-Glo ATP luminescence;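 active = inhibition above the screen-wide mean inhibition plus 3 SD, cut at about 21% in these data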
Of the large screens only hits and unclear results are named; the others gave an inactive call. An excerpt weighted towards active compounds, which were near 1.9% of everything screened.

CCOC(=O)C1CCN(Cc2ccc(O)c3ncccc23)CC1	Jurkat tox 60K 43.2
CC(OC(=O)c1cccs1)C(=O)NCc1cccs1 (stereo not given)	Hsp90 block 92
CCN(CC)CCCNc1cc(OC)c(Nc2ccccc2)c2cccnc12	Hsp90 block 130 (no result: ROCK2 blocker, JNK3 blocker, Jurkat tox 60K, PKA kinase inh)
COc1cccc(C2=NOC(C(=O)NCc3ccccc3)C2)c1 (stereo not given)	none
N#Cc1cccc(NC(=O)CSc2ccccc2)c1	ROCK2 blocker 19
CCCN1CCCc2cc(CN)ccc21	Hsp90 block 80
COc1ccccc1-c1cc(C(=O)Nc2ccccc2SC)no1	none
CC(=O)n1c2ccccc2c2c1c1ccccc1n2C	none
O=C(O)c1cc2cc(Cc3cccnc3)ccc2o1	none (no result: ROCK2 blocker, JNK3 blocker, Jurkat tox 60K, PKA kinase inh)
CC1(C)CCC=[N+]1[O-]	none (no result: ROCK2 blocker, JNK3 blocker, Jurkat tox 60K, PKA kinase inh)
CCCCCN=Cc1c(C)[nH]n(-c2nc3ccccc3s2)c1=O	Jurkat tox 60K 56
CCOC(=O)c1c(C)[nH]c(C(=O)C(C)OC(=O)c2cccc(OCc3c(C)noc3C)c2)c1C (stereo not given)	none
COc1cccc(C(=O)c2sc(NC(C)C)nc2N)c1	JNK3 blocker 17 (no result: Jurkat tox 60K)
Cn1cccc1Cc1nnc(SCC(=O)Nc2ccc3c(c2)OCO3)n1-c1ccc(F)cc1	none
COc1cc(NS(=O)(=O)CC(C)C)c2ncccc2c1	none (no result: ROCK2 blocker, JNK3 blocker, Jurkat tox 60K, PKA kinase inh)
COc1cc(C)c(Cl)cc1S(=O)(=O)NCc1ccncc1	Jurkat tox 60K 66.7
Cc1c(C#N)c(SCC(N)=O)nc2c1CCCC2	none
COc1ccc(C2C(C#N)=C(N)OC(C(C)(C)C)=C2C#N)cc1OC (stereo not given)	none
COc1cccc(N2C(N)=NC(N)=NC2(C)C)c1	Jurkat tox 60K 66
CC1(C)C=Cc2c(c3ccccc3[nH]c2=O)O1	none
O=C(NC1CCCC1)c1ccc2nc[nH]c2c1	none
Cc1cc(F)c(F)c(C(=O)N2CCN(C)CC2)c1Cl	none
COc1ccccc1C1C=C(c2ccc(C)cc2)Nc2nnnn21 (stereo not given)	Jurkat tox 60K 36
Cn1c(SC2=CS(=O)(=O)c3ccccc32)nc2ccccc21	Jurkat tox 60K 73.1
O=C(CCCc1nc(-c2ccc(Cl)cc2)no1)Nc1cccnc1	Jurkat tox 60K 42.2
CN1CCc2cc(O)c(O)cc2C(c2ccccc2)C1 (stereo not given)	Hsp90 block 59 (no result: ROCK2 blocker, JNK3 blocker, Jurkat tox 60K, PKA kinase inh)
COc1cc(NS(=O)(=O)c2ccc(C)cc2)c2ncccc2c1	Jurkat tox 60K 79
CC(C)(C)OC(=O)NCCCCCc1nnc(SCC(=O)Nc2cccc(Cl)c2)o1	none
CCc1cc(=O)oc2cc(C)cc(OC(=O)c3ccco3)c12	JNK3 blocker 19.7
Nc1c(S(=O)(=O)O)cc(Nc2ccc(Nc3nc(Cl)nc(Nc4ccc(S(=O)(=O)O)cc4)n3)c(S(=O)(=O)O)c2)c2c1C(=O)c1ccccc1C2=O	none (no result: ROCK2 blocker, JNK3 blocker, Jurkat tox 60K, PKA kinase inh)
COc1ccc(S(=O)(=O)Cc2ccc(C(=O)N3CCN(c4cccc(C)c4)C(C)C3)o2)cc1 (stereo not given)	Jurkat tox 60K 90
Cc1sc(NC(=O)c2ccco2)nc1-c1ccc2c(c1)CC(C)N2C(=O)C1CC1 (stereo not given)	Jurkat tox 60K 64
COc1ccc(OC)c(C(C)NC(=O)c2ccco2)c1 (stereo not given)	Jurkat tox 60K 40.2
CCCN1C2=NCCN2c2cc(C)c(C)cc21	none
N#CC1=C(N)Oc2cc(N)ccc2C1C1CC=CCC1 (stereo not given)	Jurkat tox 60K 56
CCOC(=O)NC1(Nc2ccc(Cl)cn2)Oc2ccccc2O1	Hsp90 block 50, Jurkat tox 60K 33
CCOC(=O)c1ccc(NS(=O)(=O)c2cc(C)ccc2OC)cc1	none
O=C(Cn1ncc2c1-c1ccccc1OC2)Nc1ccc(Cl)cn1	none
COc1cccc(C(=O)NC2CC3CCCC(C2)N3CC(=O)Nc2ccccc2)c1 (stereo not given)	Hsp90 block 95
CCn1ncc(C2=NOC(C(=O)NCc3ccccc3)C2)c1C (stereo not given)	Jurkat tox 60K 93
O=C(CSc1nnnn1-c1ccc2c(c1)OCO2)NCc1ccccc1	Jurkat tox 60K 58.4
Cc1cc(C(=O)Nc2c(C)nn(Cc3c(Cl)cccc3Cl)c2C)no1	none
O=C(CN1CCOCC1)N1CCc2ccccc2C(c2ccccc2)C1 (stereo not given)	none
COc1ccc(C(C)=O)cc1COC(=O)Cc1n[nH]c(=O)c2ccccc12	none
COc1ccc(NC(=O)c2cnc(C)cn2)c2ncccc12	Jurkat tox 60K 62.2
COc1ccc(-c2cc(C(F)(F)F)nc(S(=O)(=O)CCC(=O)N3CCOCC3)n2)cc1	none
CCSc1nnc(NC(=O)c2cccc(OCc3c(C)noc3C)c2)s1	none (no result: ROCK2 blocker, Hsp90 block, JNK3 blocker, Jurkat tox 60K)
CCC(C)(C)NCCCCCNc1cc(OC)cc2cccnc12	none (no result: ROCK2 blocker, JNK3 blocker, Jurkat tox 60K, PKA kinase inh)
OC[C@H]1O[C@@H](n2cnc3cncnc32)[C@H](O)[C@@H]1O	none (no result: ROCK2 blocker, JNK3 blocker, Jurkat tox 60K, PKA kinase inh)
Cn1c(CSCc2ccc(Cl)c(Cl)c2)nnc1SCC(=O)Nc1nccs1	ROCK2 blocker 25
COc1cc(CSc2nnnn2-c2ccc(C)cc2)cc(OC)c1OC	Jurkat tox 60K 89
COc1cc(NCCCC(C)O)c2ncccc2c1 (stereo not given)	none (no result: ROCK2 blocker, JNK3 blocker, Jurkat tox 60K, PKA kinase inh)
O=C(Nc1nc2ccc(S(=O)(=O)N3CCCC3)cc2s1)C1CCCCC1	Jurkat tox 60K 93
CCN1CCN(S(=O)(=O)c2cc(OCC(=O)NC3CCCCC3)c(C)cc2Cl)CC1	Jurkat tox 60K 53
c1ccc(-n2nc3c(ccc4cnnc43)[nH]2)cc1	JNK3 blocker 30
CCN1CCCC1Cn1cnc2c([nH]c3cccc(Cl)c32)c1=O (stereo not given)	none
CCOC(=O)c1n[nH]c2ccccc12	JNK3 blocker 38 (no result: Jurkat tox 60K)
COc1ccc2[nH]cc(CCN=C3SCC(=O)N3C)c2c1	none
O=C(c1cc2ccccc2oc1=O)N(Cc1ccc2c(c1)OCO2)Cc1ccco1	none
CC(=O)n1cc(-c2ccncc2)c2ccccc21	ROCK2 blocker 61, PKA kinase inh 26
O=C(CCc1ccccc1)Nc1ccc(Cl)cn1	Jurkat tox 60K 78
COc1cc(NC(C)=O)c2ncccc2c1	none (no result: ROCK2 blocker, JNK3 blocker, Jurkat tox 60K, PKA kinase inh)
O=C(Nc1cccc(C(=O)Nc2ccc(S(=O)(=O)O)c3cc(S(=O)(=O)O)cc(S(=O)(=O)O)c23)c1)Nc1cccc(C(=O)Nc2ccc(S(=O)(=O)O)c3cc(S(=O)(=O)O)cc(S(=O)(=O)O)c23)c1	none (no result: ROCK2 blocker, JNK3 blocker, Jurkat tox 60K, PKA kinase inh)
Cc1ccc(NC(=O)CCn2cnc3ccccc3c2=O)cc1Cl	none
O=C1c2c(O)cc(O)cc2OC(c2ccc(O)c(O)c2)C1O (stereo not given)	Hsp90 block 71.0 (no result: ROCK2 blocker, JNK3 blocker, Jurkat tox 60K, PKA kinase inh)
FC(F)(F)c1cc(CO[C@H]2CCCN[C@H]2c2ccccc2)cc(C(F)(F)F)c1	none (no result: ROCK2 blocker, JNK3 blocker, Jurkat tox 60K, PKA kinase inh)
CCn1ncc(C2=NOC(C(=O)Nc3c(C)n(C)n(-c4ccccc4)c3=O)C2)c1C (stereo not given)	none
CC1CN(S(=O)(=O)c2ccc(NC(=O)c3cc(-c4ccccc4O)n[nH]3)cc2)CC(C)O1 (stereo not given)	Jurkat tox 60K 54
O=C(Nc1nc2ccccc2[nH]1)c1ccccc1F	Jurkat tox 60K 52
C[C@H]1CC2C3CCC4=CC(=O)C=C[C@]4(C)[C@@]3(Cl)[C@@H](O)C[C@]2(C)[C@@]1(O)C(=O)CO (stereo not given in full)	none (no result: ROCK2 blocker, JNK3 blocker, Jurkat tox 60K, PKA kinase inh)
COc1ccccc1-c1cc(C(=O)Nc2cccnc2)no1	Jurkat tox 60K 72
NC(=S)NCCCC(N)C(=O)O (stereo not given)	none (no result: ROCK2 blocker, JNK3 blocker, Jurkat tox 60K, PKA kinase inh)
CCn1cc(C(=O)O)c(=O)c2ccc(Cc3ccccc3)nc21	none (no result: ROCK2 blocker, JNK3 blocker, Jurkat tox 60K, PKA kinase inh)
N#Cc1c(/N=C/c2cccs2)sc2c1CCCCC2	ROCK2 blocker 25
